# Results as given in the supplement of paper PMC8728848.
# About 410 targets per protein were measured; listed, in parts, are those with the strongest signals and a random draw of the rest.
# B1: SP16664D-bth-476-27-476 (Bacteroides thetaiotaomicron) (protein)
# chain: DDLEVGKNIDESAYSGIYENNAYLRDGKSNLVSKVVELHGETYATTVKMGLSKTPNTATSAKVKIDAAYLETYNKAHNTDFALYPQDLVTFANEGILTVNANTKSAEVEMTIRAGEGLQEDKTYAIPVAISDQSSDITIKDEDAKHCIYLVKDMRNAGDAYKGEGVMQGYLFFEVNDVNPLNTLSFQLENGKLLWDVVVLFAANINYDAEAGRPRVQCNPNVQYLLDNNETLLQPLRRRGVKVLLGLLGNHDITGLAQLSEQGAKDFAREVAQYCKAYNLDGVNYDDEYSNSPDLSNPSLTNPSTAAAARLCYETKQAMPDKLVTVFDWGQMYGVATVDGVDAKEWIDIVVANYGSAAYPIGQMTKKQCSGISMEFNLGGGGSLSASKAQSMIDGGYGWFMGFAPSPAKYGSVFSRLQGGGEVLYGSNVAAPTIFYKKNDPTPYKYPDDL
# How the values were obtained:
# Assay in all cases: glycan array binding signal (z-score within array); higher = stronger binding
# Conditions in all cases: glycan notation: IUPAC condensed, linker removed
# [1] = molecular target: Gal(b1-4)GlcNAc(b1-3)Gal(b1-4)GlcNAc(b1-3)GalNAc
# Method in brief: (§1)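 Arrays were curated from the Consortium for Functional Glycomics database, 3228 in total, and kept only where the protein sequence was available. Binding is expressed as a within-array Z-score. This score was averaged across arrays of the same protein sequence at different concentrations or buffers and across linkers, and negative values can be read as non-binding.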
# [2] = molecular target: Gal(b1-4)GlcNAc(b1-3)Gal(b1-4)GlcNAc(b1-3)[Gal(b1-4)GlcNAc(b1-3)Gal(b1-4)GlcNAc(b1-6)]GalNAc
# Method in brief: as §1
# [3] = molecular target: Gal(b1-4)GlcNAc(b1-6)GalNAc
# Method in brief: as §1
# Gal6S(b1-4)Glc6S = molecular target: Gal6S(b1-4)Glc6S
# Method in brief: as §1
# GalNAc(b1-3)Gal = molecular target: GalNAc(b1-3)Gal
# Method in brief: as §1
# GalNAc3S(b1-4)GlcNAc = molecular target: GalNAc3S(b1-4)GlcNAc
# Method in brief: as §1
# GlcA(b1-3)GlcNAc = molecular target: GlcA(b1-3)GlcNAc
# Method in brief: as §1
# [4] = molecular target: GlcNAc(a1-4)Gal(b1-4)GlcNAc(b1-3)Gal(b1-4)GlcNAc
# Method in brief: as §1
# [5] = molecular target: GlcNAc(a1-4)Gal(b1-4)GlcNAc(b1-3)Gal(b1-4)GlcNAc(b1-3)Gal(b1-4)GlcNAc
# Method in brief: as §1
# [6] = molecular target: GlcNAc(b1-3)Gal(b1-4)GlcNAc(b1-3)Gal(b1-4)GlcNAc
# Method in brief: as §1
# [7] = molecular target: GlcNAc(b1-3)Gal(b1-4)GlcNAc(b1-3)Gal(b1-4)GlcNAc(b1-3)Gal(b1-4)GlcNAc(b1-2)Man(a1-3)[GlcNAc(b1-3)Gal(b1-4)GlcNAc(b1-3)Gal(b1-4)GlcNAc(b1-3)Gal(b1-4)GlcNAc(b1-2)Man(a1-6)]Man(b1-4)GlcNAc(b1-4)[Fuc(a1-6)]GlcNAc
# Method in brief: as §1
# [8] = molecular target: GlcNAc(b1-3)[GlcNAc(b1-6)]Gal(b1-4)GlcNAc
# Method in brief: as §1
# Neu5Ac(a2-3)Gal = molecular target: Neu5Ac(a2-3)Gal
# Method in brief: as §1
# [9] = molecular target: Neu5Ac(a2-3)Gal(b1-3)GalNAc6S
# Method in brief: as §1
# [10] = molecular target: Neu5Ac(a2-3)Gal(b1-4)GlcNAc(b1-3)Gal(b1-4)[Fuc(a1-3)]GlcNAc
# Method in brief: as §1
# [11] = molecular target: Neu5Ac(a2-3)Gal(b1-4)[Fuc(a1-3)]GlcNAc(b1-3)GalNAc
# Method in brief: as §1
# [12] = molecular target: Neu5Ac(a2-3)Gal(b1-4)[Fuc(a1-3)]GlcNAc(b1-6)[Gal(b1-3)]GalNAc
# Method in brief: as §1
# [13] = molecular target: Neu5Ac(a2-6)Gal(b1-4)GlcNAc(b1-2)Man
# Method in brief: as §1
# [14] = molecular target: Neu5Ac(a2-6)Gal(b1-4)GlcNAc(b1-2)Man(a1-3)Man(b1-4)GlcNAc(b1-4)GlcNAc
# Method in brief: as §1
# [15] = molecular target: Neu5Ac(a2-6)Gal(b1-4)GlcNAc(b1-2)Man(a1-3)[Gal(b1-4)GlcNAc(b1-2)Man(a1-6)]Man(b1-4)GlcNAc(b1-4)GlcNAc
# Method in brief: as §1
# [16] = molecular target: Neu5Ac(a2-6)Gal(b1-4)GlcNAc(b1-2)Man(a1-6)[Man(a1-3)]Man(b1-4)GlcNAc(b1-4)GlcNAc
# Method in brief: as §1
# [17] = molecular target: Neu5Ac(a2-6)Gal(b1-4)GlcNAc(b1-2)[Neu5Ac(a2-6)Gal(b1-4)GlcNAc(b1-4)]Man(a1-3)[GlcNAc(b1-4)][Neu5Ac(a2-6)Gal(b1-4)GlcNAc(b1-2)[Neu5Ac(a2-6)Gal(b1-4)GlcNAc(b1-6)]Man(a1-6)]Man(b1-4)GlcNAc(b1-4)GlcNAc
# Method in brief: as §1
# [18] = molecular target: Neu5Ac(a2-6)Gal(b1-4)GlcNAc(b1-3)Gal(b1-4)GlcNAc(b1-2)Man(a1-3)[Neu5Ac(a2-6)Gal(b1-4)GlcNAc(b1-3)Gal(b1-4)GlcNAc(b1-2)Man(a1-6)]GalNAc
# Method in brief: as §1
# [19] = molecular target: Neu5Ac(a2-6)Gal(b1-4)GlcNAc(b1-6)[Gal(b1-3)GlcNAc(b1-3)]Gal(b1-4)Glc
# Method in brief: as §1
# Neu5Ac(a2-6)GalNAc = molecular target: Neu5Ac(a2-6)GalNAc
# Method in brief: as §1
# [20] = molecular target: Neu5Ac(a2-6)GalNAc(b1-4)GlcNAc6S
# Method in brief: as §1
# [21] = molecular target: Neu5Ac(a2-8)Neu5Ac(a2-8)Neu5Ac(a2-3)[GalNAc(b1-4)]Gal(b1-4)Glc
# Method in brief: as §1
# [22] = molecular target: Neu5Gc(a2-8)Neu5Ac(a2-3)Gal(b1-4)GlcNAc
# Method in brief: as §1
binder,measurement,setting,value
B1,glycan array binding signal (z-score),[1],-0.091
same,glycan array binding signal (z-score),[2],-0.045
same,glycan array binding signal (z-score),[3],-0.123
same,glycan array binding signal (z-score),Gal6S(b1-4)Glc6S,0.344
same,glycan array binding signal (z-score),GalNAc(b1-3)Gal,-0.159
same,glycan array binding signal (z-score),GalNAc3S(b1-4)GlcNAc,-0.345
same,glycan array binding signal (z-score),GlcA(b1-3)GlcNAc,-0.153
same,glycan array binding signal (z-score),[4],-0.259
same,glycan array binding signal (z-score),[5],-0.185
same,glycan array binding signal (z-score),[6],0.054
same,glycan array binding signal (z-score),[7],-0.18
same,glycan array binding signal (z-score),[8],-0.212
same,glycan array binding signal (z-score),Neu5Ac(a2-3)Gal,-0.156
same,glycan array binding signal (z-score),[9],-0.227
same,glycan array binding signal (z-score),[10],0.058
same,glycan array binding signal (z-score),[11],0.765
same,glycan array binding signal (z-score),[12],9.86
same,glycan array binding signal (z-score),[13],-0.235
same,glycan array binding signal (z-score),[14],-0.117
same,glycan array binding signal (z-score),[15],2.55
same,glycan array binding signal (z-score),[16],3.75
same,glycan array binding signal (z-score),[17],2.38
same,glycan array binding signal (z-score),[18],1.28
same,glycan array binding signal (z-score),[19],-0.349
same,glycan array binding signal (z-score),Neu5Ac(a2-6)GalNAc,-0.006
same,glycan array binding signal (z-score),[20],-0.065
same,glycan array binding signal (z-score),[21],2.53
same,glycan array binding signal (z-score),[22],-0.114
